Results as given in PubChem BioAssay (NCATS).
Records with an inconclusive call do not appear. Calls of active or inactive are those of the source. Unless noted, calls come from the whole dose curve; as a rule, active = well fitted curve in the direction sought with a large enough effect; inconclusive = small, poorly fitted or top-dose-only effect, or another doubt; inactive = no such curve, though single readings can be large; an effect the other way counts as inactive or inconclusive.

Experiments:
[1] = Quantitative high throughput screen for delayed death inhibitors of the malarial parasite plastid, 96 hour incubation (AID 488745); details: Plasmodium falciparum growth; series mostly up to 28.7 µM;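 note: luciferase-expressing P. falciparum in erythrocytes at 2% hematocrit and 0.1% parasitemia; nearly all actives have a fitted effect of over 70% in size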
In short: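 Readout is firefly luciferase luminescence from an integrated reporter in P. falciparum; lower signal marks inhibited growth. Cultures at 2% hematocrit and 0.1% parasitemia were treated with compound across two generations (96 h, 37 C, 5% CO2).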

[2] = Quantitative high throughput screen for delayed death inhibitors of the malarial parasite plastid, 48 hour incubation (AID 488752); details: Plasmodium falciparum growth; series mostly up to 28.7 µM; note: nearly all actives have a fitted effect of over 65% in size
In short: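 First, compound was pinned into RPMI 1640 medium containing 0.5% Albumax. Next, reporter-parasite-infected erythrocytes were added to 2% hematocrit and 0.1% parasitemia. After 48 h at 37 C under 5% CO2, luciferase detection reagent was added and luminescence read.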

[3] = target: M-phase phosphoprotein 8 (Homo sapiens) (UniProt Q99549); assay: qHTS Validation Assay for Inhibitors for MPP8 Chromodomain Interactions with Methylated Histone Tails (AID 488949); details: AlphaScreen MPP8 binding to H3K9me3 peptide; series mostly up to 114 µM;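 note: 50 nM MPP8 with 50 nM peptide preformed then compounds added for 30 min; AlphaScreen signal from MPP8 chromodomain bound to biotinylated H3K9me3 peptide; top concentration of the series differs between compounds; nearly all actives have a fitted effect of over 55% in size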
In short: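 Chemiluminescent proximity assay: histidine-tag capture via nickel acceptor beads, biotin peptide via streptavidin donor beads. Protein and peptide each at 50 nM, pH 7.4, with 30 min incubations at room temperature for complex formation, compound exposure and bead binding.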

[4] = target: Ubiquitin carboxyl-terminal hydrolase 2 (Homo sapiens) (UniProt O75604); assay: qHTS Validation Assay for Inhibitors of Ubiquitin-specific Protease USP2a Using CHOP2 as the Reporter (AID 463106); details: USP2a cleavage of CHOP2 reporter, enzymatic; series mostly up to 38.3 µM
In short: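 Readout was coupled fluorescence (Ex 485/Em 531 nm), read 60 min after adding 25 nM final Ub-CHOP2 and 25 nM reporter substrate. Beforehand, 10 nM final USP2 core had 30 min at RT with compound in pH 8.0 buffer. Curves were fitted after normalization to NEM and flagged for artifacts using time-zero reads.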

[5] = target: DNA polymerase III PolC-type (Bacillus subtilis (strain 168)) (UniProt P13267); assay: qHTS Validation Assay for the Inhibitors of DNA Replication in Gram-Positive Bacteria (AID 485295); details: Gram-positive bacterial DNA replication assay; series mostly up to 57.1 µM;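 note: reconstituted holoenzyme with PolC plus beta clamp SSB and primase; PicoGreen fluorescence of double-stranded DNA made on primed circular M13 template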
In short: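 Inhibition of DNA synthesis by the reconstituted PolC holoenzyme, monitored through PicoGreen staining of dsDNA formed from ssM13Gori, dNTPs and NTPs, with compound preincubation and room-temperature reaction.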

[6] = target: Tumor susceptibility gene 101 protein (Homo sapiens) (UniProt Q99816); assay: qHTS Validation Assay for Iinhibitors of HIV-1 Budding by Blocking the Interaction of PTAP/TSG101 (AID 485342; calls by dose curve); details: TSG101-PTAP binding, fluorescence polarization, 4-point titration; series mostly up to 115 µM
In short: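 Compound wells held the Tsg101 binding domain (10 uM) and a FITC-conjugated PTAP peptide (50 nM) in buffer at pH 7.5 containing 0.15 M NaCl and 0.01% Tween 20; polarization was recorded after 20 min, r.t.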

[7] = qHTS Validation Assay to Find Inhibitors of Chronic Active B-Cell Receptor Signaling (AID 485345; active = well fitted curve in the direction sought with a large enough effect in the main read-out, with a control signal flat, not every such curve was filed as active); details: ABC-DLBCL cells, chronic BCR signaling reporter, CBG luciferase; series mostly up to 46.1 µM
In short: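 Read-out: ratio of filter-corrected green (IkappaBalpha fusion) to red (native) luciferase signal in doxycycline-induced TMD8 cells after 4 h at 37C. Titration spanned 46 uM–3 nM; Data were normalised to basal cells and 10 uM MG-132 wells.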

[8] = target: Beta-2 adrenergic receptor (Homo sapiens) (UniProt P07550); assay: qHTS validation assay of beta-arrestin-biased ligands of beta2-adrenergic receptor (AID 485366); details: cell-based beta-arrestin recruitment to ADRB2, qHTS; series mostly up to 46.1 µM
In short: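 qHTS, Tango cells, 1500 cells/well, DMEM + 1% FBS. Cpd 18 hr at 37 degrees C. Luciferin/ATP/CoA detection mix, 15 min RT, luminescence read. %Activity from corrected signal; CRC fit, curve class.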

[9] = target: Thioredoxin reductase 1, cytoplasmic (Rattus norvegicus) (UniProt O89049); assay: qHTS Assay for Substrates of Mammalian Selenoprotein Thioredoxin Reductase 1 (TrxR1) (AID 488772); details: purified TrxR1, NADPH consumption substrate assay; series mostly up to 57.1 µM;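 note: a drop in NADPH fluorescence below the no-compound background marks a TrxR1 substrate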
In short: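 In this dual-purpose format, potential substrates are identified from the first fluorescence read after selenite addition, not from the 8-minute delta. Rat enzyme is preincubated with NADPH and then with compound at ~22 deg C.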

[10] = target: Flap endonuclease 1 (Homo sapiens) (UniProt P39748); assay: qHTS Validation Assay for the Inhibitors of Human Flap endonuclease 1 (FEN1) (AID 488816); details: FEN1 nuclease activity, fluorogenic DNA substrate; series mostly up to 57.1 µM
In short: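 qHTS format: compounds and 10 nM FEN1 incubated 15 min at room temperature before adding 50 nM substrate. Cleavage followed by reads at 0 and 15 min; normalized data fitted to a four-parameter Hill curve.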

Measured: outcome

M-phase phosphoprotein 8 (Homo sapiens), sequence (Q99549 whole entry, looked up): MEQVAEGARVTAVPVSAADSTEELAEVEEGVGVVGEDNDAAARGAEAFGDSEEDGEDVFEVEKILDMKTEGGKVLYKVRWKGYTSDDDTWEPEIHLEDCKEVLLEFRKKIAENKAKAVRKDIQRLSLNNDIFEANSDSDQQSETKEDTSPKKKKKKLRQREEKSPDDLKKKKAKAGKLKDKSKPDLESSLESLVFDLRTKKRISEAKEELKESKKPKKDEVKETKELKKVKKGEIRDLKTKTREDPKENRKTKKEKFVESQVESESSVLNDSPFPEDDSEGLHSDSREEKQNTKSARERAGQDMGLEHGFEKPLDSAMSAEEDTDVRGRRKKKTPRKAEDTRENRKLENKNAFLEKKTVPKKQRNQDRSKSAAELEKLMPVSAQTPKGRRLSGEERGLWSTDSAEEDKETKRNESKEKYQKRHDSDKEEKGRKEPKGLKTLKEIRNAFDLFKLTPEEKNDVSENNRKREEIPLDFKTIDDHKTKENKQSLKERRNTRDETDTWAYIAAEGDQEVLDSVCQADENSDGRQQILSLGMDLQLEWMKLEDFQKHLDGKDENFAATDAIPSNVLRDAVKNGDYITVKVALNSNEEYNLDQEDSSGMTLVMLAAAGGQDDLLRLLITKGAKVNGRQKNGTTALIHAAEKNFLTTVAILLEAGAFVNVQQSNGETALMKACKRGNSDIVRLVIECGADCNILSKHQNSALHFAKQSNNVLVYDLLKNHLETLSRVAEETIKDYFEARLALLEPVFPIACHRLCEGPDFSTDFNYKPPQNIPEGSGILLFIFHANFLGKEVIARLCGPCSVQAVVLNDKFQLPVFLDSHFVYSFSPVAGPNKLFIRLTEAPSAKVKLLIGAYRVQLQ
Thioredoxin reductase 1, cytoplasmic (Rattus norvegicus), sequence (O89049 whole entry, looked up): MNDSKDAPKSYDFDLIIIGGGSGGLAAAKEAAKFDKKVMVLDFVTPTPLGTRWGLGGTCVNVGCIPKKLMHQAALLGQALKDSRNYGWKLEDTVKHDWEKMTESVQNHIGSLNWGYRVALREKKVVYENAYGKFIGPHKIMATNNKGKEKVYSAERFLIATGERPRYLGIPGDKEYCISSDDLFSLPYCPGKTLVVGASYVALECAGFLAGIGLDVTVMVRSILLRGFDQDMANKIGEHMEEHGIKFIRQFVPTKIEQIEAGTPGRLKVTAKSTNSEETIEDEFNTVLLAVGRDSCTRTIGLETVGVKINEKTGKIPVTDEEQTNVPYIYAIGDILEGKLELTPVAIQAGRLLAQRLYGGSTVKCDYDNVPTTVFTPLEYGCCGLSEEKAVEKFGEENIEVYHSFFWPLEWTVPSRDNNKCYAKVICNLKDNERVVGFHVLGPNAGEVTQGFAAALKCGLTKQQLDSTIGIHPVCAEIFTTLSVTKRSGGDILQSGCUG
Ubiquitin carboxyl-terminal hydrolase 2 (Homo sapiens), sequence (O75604 whole entry, looked up): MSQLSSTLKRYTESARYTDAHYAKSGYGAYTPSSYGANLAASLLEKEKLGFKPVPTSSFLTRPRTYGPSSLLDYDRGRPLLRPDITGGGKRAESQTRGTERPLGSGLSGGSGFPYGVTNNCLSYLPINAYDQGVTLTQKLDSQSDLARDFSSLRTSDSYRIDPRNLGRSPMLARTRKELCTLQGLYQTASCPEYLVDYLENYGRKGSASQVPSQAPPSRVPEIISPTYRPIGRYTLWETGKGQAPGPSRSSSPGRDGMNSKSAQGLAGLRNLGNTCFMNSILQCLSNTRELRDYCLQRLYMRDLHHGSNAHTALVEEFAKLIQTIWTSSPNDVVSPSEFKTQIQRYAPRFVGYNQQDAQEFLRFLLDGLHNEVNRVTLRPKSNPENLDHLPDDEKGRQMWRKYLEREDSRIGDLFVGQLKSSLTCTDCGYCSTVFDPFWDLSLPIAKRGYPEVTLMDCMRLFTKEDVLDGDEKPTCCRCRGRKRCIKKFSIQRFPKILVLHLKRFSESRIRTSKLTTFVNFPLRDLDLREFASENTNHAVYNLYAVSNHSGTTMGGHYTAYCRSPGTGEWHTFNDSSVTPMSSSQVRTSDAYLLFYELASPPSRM
Beta-2 adrenergic receptor (Homo sapiens), sequence (P07550 whole entry, looked up): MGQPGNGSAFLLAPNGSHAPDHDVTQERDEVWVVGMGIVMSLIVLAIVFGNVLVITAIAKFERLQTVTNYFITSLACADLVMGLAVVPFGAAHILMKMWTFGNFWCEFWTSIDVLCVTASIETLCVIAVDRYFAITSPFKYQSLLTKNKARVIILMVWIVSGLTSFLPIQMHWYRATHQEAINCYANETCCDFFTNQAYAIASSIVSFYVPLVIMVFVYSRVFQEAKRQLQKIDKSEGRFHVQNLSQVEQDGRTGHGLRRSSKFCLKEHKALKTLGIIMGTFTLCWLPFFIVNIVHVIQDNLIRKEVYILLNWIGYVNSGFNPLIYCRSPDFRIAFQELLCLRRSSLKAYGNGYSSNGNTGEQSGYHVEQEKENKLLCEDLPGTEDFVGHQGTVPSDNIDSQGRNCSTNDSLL
Flap endonuclease 1 (Homo sapiens), sequence (P39748 whole entry, looked up): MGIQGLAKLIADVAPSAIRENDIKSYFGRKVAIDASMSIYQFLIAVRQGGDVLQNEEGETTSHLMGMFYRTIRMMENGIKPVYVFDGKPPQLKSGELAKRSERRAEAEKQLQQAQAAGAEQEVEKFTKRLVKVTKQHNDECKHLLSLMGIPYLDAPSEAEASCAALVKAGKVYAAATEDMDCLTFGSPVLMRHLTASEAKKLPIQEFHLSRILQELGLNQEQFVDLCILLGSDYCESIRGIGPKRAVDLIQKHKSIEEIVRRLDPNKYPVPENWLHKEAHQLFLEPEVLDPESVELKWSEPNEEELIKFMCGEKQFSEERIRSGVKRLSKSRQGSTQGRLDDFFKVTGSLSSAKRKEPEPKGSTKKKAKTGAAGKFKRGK
Tumor susceptibility gene 101 protein (Homo sapiens), sequence (Q99816 whole entry, looked up, the tested form may be a part): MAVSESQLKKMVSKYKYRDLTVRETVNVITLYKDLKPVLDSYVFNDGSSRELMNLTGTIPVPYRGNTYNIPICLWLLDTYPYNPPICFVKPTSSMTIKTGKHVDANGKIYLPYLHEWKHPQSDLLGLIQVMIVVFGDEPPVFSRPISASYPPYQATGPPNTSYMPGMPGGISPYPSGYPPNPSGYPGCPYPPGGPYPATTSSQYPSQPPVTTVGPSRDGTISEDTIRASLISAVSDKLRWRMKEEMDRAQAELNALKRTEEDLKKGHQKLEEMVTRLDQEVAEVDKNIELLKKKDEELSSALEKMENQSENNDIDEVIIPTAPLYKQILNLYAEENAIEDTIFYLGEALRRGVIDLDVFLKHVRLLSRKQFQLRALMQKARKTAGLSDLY
DNA polymerase III PolC-type (Bacillus subtilis (strain 168)), sequence (P13267 whole entry, looked up): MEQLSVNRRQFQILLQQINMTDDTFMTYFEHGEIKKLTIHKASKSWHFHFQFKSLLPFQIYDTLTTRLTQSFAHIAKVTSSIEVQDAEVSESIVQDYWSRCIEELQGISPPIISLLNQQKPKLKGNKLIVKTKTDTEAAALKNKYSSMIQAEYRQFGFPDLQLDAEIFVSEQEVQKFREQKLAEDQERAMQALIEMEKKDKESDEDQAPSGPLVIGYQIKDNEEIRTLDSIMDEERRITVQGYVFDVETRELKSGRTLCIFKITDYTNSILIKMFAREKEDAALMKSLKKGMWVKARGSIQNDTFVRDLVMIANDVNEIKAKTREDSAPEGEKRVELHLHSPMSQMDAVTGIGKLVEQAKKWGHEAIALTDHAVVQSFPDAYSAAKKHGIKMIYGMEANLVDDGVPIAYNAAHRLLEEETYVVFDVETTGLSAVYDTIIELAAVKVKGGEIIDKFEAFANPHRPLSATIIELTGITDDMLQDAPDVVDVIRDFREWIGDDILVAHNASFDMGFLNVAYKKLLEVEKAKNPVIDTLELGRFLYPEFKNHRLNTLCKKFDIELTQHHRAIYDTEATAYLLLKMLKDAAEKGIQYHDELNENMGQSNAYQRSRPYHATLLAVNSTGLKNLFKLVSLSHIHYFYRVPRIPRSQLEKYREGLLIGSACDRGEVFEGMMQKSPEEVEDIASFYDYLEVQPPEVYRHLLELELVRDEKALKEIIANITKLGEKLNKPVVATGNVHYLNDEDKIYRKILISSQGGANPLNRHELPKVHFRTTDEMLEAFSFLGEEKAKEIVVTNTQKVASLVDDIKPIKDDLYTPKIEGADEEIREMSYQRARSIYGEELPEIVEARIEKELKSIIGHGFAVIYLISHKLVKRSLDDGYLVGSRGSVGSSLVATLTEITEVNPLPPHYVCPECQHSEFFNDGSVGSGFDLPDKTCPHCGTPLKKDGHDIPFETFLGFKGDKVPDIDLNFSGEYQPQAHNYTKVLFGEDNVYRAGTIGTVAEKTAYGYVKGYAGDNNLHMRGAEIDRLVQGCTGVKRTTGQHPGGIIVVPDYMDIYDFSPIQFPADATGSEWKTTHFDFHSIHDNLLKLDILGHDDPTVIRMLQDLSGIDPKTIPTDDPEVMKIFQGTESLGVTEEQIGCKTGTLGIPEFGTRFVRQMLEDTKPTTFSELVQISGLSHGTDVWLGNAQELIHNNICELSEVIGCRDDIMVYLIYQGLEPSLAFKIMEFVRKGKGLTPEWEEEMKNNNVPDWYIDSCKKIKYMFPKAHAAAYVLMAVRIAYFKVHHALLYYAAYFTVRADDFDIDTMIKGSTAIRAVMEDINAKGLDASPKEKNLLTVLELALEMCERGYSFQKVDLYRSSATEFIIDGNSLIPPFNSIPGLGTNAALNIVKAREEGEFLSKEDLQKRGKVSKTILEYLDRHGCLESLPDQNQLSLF

Cc1cc(C)c(NC(=O)C[C@H](CC(=O)O)c2cccc3ccccc23)c(C(=O)N2CCC3(CCCC3)CC2)c1
inactive: [1] | [2] | [3]

C[C@@](Cc1ccc(O)c(O)c1)(NN)C(=O)O
inactive: [3]

Oc1ccc(/C=C/c2cc(O)cc(O)c2)cc1
inactive: [4] | [5] | [6] | [7] | [8] | [9] | [10] | [3]

O=c1[nH]c(=O)n([C@H]2C[C@H](O)[C@@H](CO)O2)cc1/C=C/Br
inactive: [2] | [3]

O=C(NCCNCC(O)COc1ccc(O)cc1)N1CCOCC1 (configuration not stated)
inactive: [1] | [2] | [3]
